{"source": "PubChem BioAssay (Tox21)", "note": "Results filed as inconclusive are left out. Calls of active or inactive are those of the source. Unless noted, calls come from the whole dose curve. Where a SMILES comes first, the peptide text is derived from it. [ ]: non-standard residue; d: D form. pGlu = O=C1CC[C@@H](C(=O)O)N1; note: % is set by controls: 0 for no effect and ±100 for the full control effect", "data": [{"assay": "qHTS assay to identify small molecule agonists of the hypoxia (HIF-1) signaling pathway (AID 1224846; active = well fitted activation curve with a large enough effect in the signal ratio in the repeat runs, not every such curve was filed as active; the % refers to the signal ratio)", "settings": "HRE-bla ME-180 cells, beta-lactamase ratio, 17 h; series mostly up to 76.8 µM", "outline": "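Steps: seed ME-180 HRE-bla cells (2,000/well, 0.5% dialyzed FBS); incubate 5 hrs at 37C; pin-transfer compounds or DMSO; incubate 17 hrs; add LiveBLAzer B/G substrate CCF4-AM; measure reporter activation by FRET.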", "values": [{"smiles": "O=S(=O)(O)c1cc(O)c(O)c(S(=O)(=O)O)c1", "outcome": "inactive"}, {"smiles": "Nc1ccn([C@@H]2O[C@H](CO)[C@@H](O)C2O)c(=O)n1", "note": "(stereo partly drawn)", "outcome": "inactive"}, {"smiles": "CC1=NN(c2cc(S(=O)(=O)O)ccc2Cl)C(=O)C1N=Nc1ccccc1", "note": "(stereo not drawn)", "outcome": "inactive"}, {"smiles": "O=S(=O)(O)c1cccc(S(=O)(=O)O)c1", "outcome": "inactive"}, {"smiles": "CCC(C(=O)NC(=O)NC(C)=O)c1ccccc1", "note": "(stereo not drawn)", "outcome": "inactive"}, {"smiles": "CC1=CC(=O)[C@H]2C[C@@H]1C2(C)C", "outcome": "inactive"}, {"smiles": "CC[C@H]1OC(=O)[C@H](C)[C@@H](O[C@H]2C[C@@](C)(OC)[C@@H](O)[C@H](C)O2)[C@H](C)[C@@H](O[C@@H]2O[C@H](C)C[C@H](N(C)C)[C@H]2O)[C@](C)(OC)C[C@@H](C)C(=O)[C@H](C)[C@@H](O)[C@]1(C)O", "outcome": "inactive"}, {"smiles": "CCCCCCCCCCCCCCC(=O)O", "outcome": "inactive"}, {"smiles": "CN1CCC(=C2c3ccccc3CCc3cccnc32)CC1", "outcome": "inactive"}, {"smiles": "CCOc1ccccc1OCC", "outcome": "inactive"}, {"smiles": "CCNC(=O)[C@@H]1CCCN1C(=O)[C@H](CCCN=C(N)N)NC(=O)[C@H](CC(C)C)NC(=O)CNC(=O)[C@H](Cc1ccc(O)cc1)NC(=O)[C@H](CO)NC(=O)[C@H](Cc1c[nH]c2ccccc12)NC(=O)[C@H](Cc1cnc[nH]1)NC(=O)[C@@H]1CCC(=O)N1", "note": "([pGlu]HWSYGLRP-NHEt)", "outcome": "inactive"}, {"smiles": "C[C@H]1C[C@H]2[C@@H]3CCC4=CC(=O)C=C[C@]4(C)[C@H]3C(=O)C[C@]2(C)[C@@]1(O)C(=O)CO", "outcome": "inactive"}, {"smiles": "CN1CCN(c2cc3c(nn2)Oc2ccccc2N3C)CC1", "activation": "0.831% [at 15.8 µM] (inactive)"}, {"smiles": "OCCCCCO", "outcome": "inactive"}, {"smiles": "Nc1c2c(nc3c1CCC3)CCCC2", "outcome": "inactive"}, {"smiles": "CCOCC(C)O", "note": "(stereo not drawn)", "outcome": "inactive"}, {"smiles": "CCCCN1C=CN(C)C1", "activation": "-0.256% [at 15.8 µM] (inactive)"}, {"smiles": "C=CCCC(=O)O", "outcome": "inactive"}, {"smiles": "CC(C#N)(CCC(=O)O)N=NC(C)(C#N)CCC(=O)O", "note": "(stereo not drawn)", "outcome": "inactive"}, {"smiles": "CN(C)CCCCCCN(C)C", "outcome": "inactive"}]}, {"assay": "qHTS assay to identify small molecule agonists of H2AX - cell viability counter screen (AID 1224847);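 note: wild-type CHO-K1 cells; top concentration of the series differs between compounds; nearly all actives have a fitted effect of over 30% in size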", "settings": "CHO-K1 viability, CellTiter-Glo luminescence, 3 h; series mostly up to 154 µM", "outline": "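CHO-K1 cells plated overnight at 37C, then exposed 3 h at 37C to compounds at 15 concentrations (0.76% DMSO final). Viability by CellTiter-Glo luminescence after 30 min at room temperature.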", "values": [{"smiles": "O=S(=O)(O)c1cc(O)c(O)c(S(=O)(=O)O)c1", "outcome": "inactive"}, {"smiles": "CCC1C(=O)OCC1Cc1cncn1C", "note": "(stereo not drawn)", "outcome": "inactive"}, {"smiles": "C[C@H]1[C@H](NC(=O)/C(=N/OC(C)(C)C(=O)O)c2csc(N)n2)C(=O)N1S(=O)(=O)O", "note": "(stereo in doubt)", "outcome": "inactive"}, {"smiles": "Nc1ccn([C@@H]2O[C@H](CO)[C@@H](O)C2O)c(=O)n1", "note": "(stereo partly drawn)", "outcome": "inactive"}, {"smiles": "CC1=NN(c2cc(S(=O)(=O)O)ccc2Cl)C(=O)C1N=Nc1ccccc1", "note": "(stereo not drawn)", "outcome": "inactive"}, {"smiles": "O=S(=O)(O)c1cccc(S(=O)(=O)O)c1", "outcome": "inactive"}, {"smiles": "CCN[C@H]1C[C@H](C)S(=O)(=O)c2sc(S(N)(=O)=O)cc21", "outcome": "inactive"}, {"smiles": "NCCCC(N)(C(=O)O)C(F)F", "note": "(stereo not drawn)", "outcome": "inactive"}, {"smiles": "CCC(C(=O)NC(=O)NC(C)=O)c1ccccc1", "note": "(stereo not drawn)", "outcome": "inactive"}, {"smiles": "CC(C)NNC(=O)c1ccncc1", "outcome": "inactive"}, {"smiles": "NCCCC[C@H](N[C@@H](CCc1ccccc1)C(=O)O)C(=O)N1CCC[C@H]1C(=O)O", "outcome": "inactive"}, {"smiles": "CC1=CC(=O)[C@H]2C[C@@H]1C2(C)C", "outcome": "inactive"}, {"smiles": "CN(C)C(=O)Oc1cccc([N+](C)(C)C)c1", "outcome": "inactive"}, {"smiles": "CC[C@H]1OC(=O)[C@H](C)[C@@H](O[C@H]2C[C@@](C)(OC)[C@@H](O)[C@H](C)O2)[C@H](C)[C@@H](O[C@@H]2O[C@H](C)C[C@H](N(C)C)[C@H]2O)[C@](C)(OC)C[C@@H](C)C(=O)[C@H](C)[C@@H](O)[C@]1(C)O", "outcome": "inactive"}, {"smiles": "COC(=O)C1=C(C)NC(C)=C(C(=O)OC(C)C)C1c1cccc2nonc12", "note": "(stereo not drawn)", "outcome": "inactive"}, {"smiles": "CCCCCCCCCCCCCCC(=O)O", "outcome": "inactive"}, {"smiles": "CN1CCC(=C2c3ccccc3CCc3cccnc32)CC1", "outcome": "inactive"}, {"smiles": "CCOc1ccccc1OCC", "outcome": "inactive"}, {"smiles": "CCCc1ncc(C[n+]2ccccc2C)c(N)n1", "outcome": "inactive"}, {"smiles": "CCOC(=O)c1cnc2c(cnn2CC)c1NN=C(C)C", "outcome": "inactive"}, {"smiles": "CC(C(=O)O)c1cccc(Oc2ccccc2)c1", "note": "(stereo not drawn)", "outcome": "inactive"}, {"smiles": "CCNC(=O)[C@@H]1CCCN1C(=O)[C@H](CCCN=C(N)N)NC(=O)[C@H](CC(C)C)NC(=O)CNC(=O)[C@H](Cc1ccc(O)cc1)NC(=O)[C@H](CO)NC(=O)[C@H](Cc1c[nH]c2ccccc12)NC(=O)[C@H](Cc1cnc[nH]1)NC(=O)[C@@H]1CCC(=O)N1", "note": "([pGlu]HWSYGLRP-NHEt)", "outcome": "inactive"}, {"smiles": "C[N+]1(C)[C@@H]2CC(OC(=O)[C@H](CO)c3ccccc3)C[C@H]1[C@@H]1O[C@@H]12", "note": "(stereo partly drawn)", "outcome": "inactive"}, {"smiles": "CC[N+](C)(CC)CCOC(=O)C1c2ccccc2Oc2ccccc21", "outcome": "inactive"}, {"smiles": "C[C@H]1C[C@H]2[C@@H]3CCC4=CC(=O)C=C[C@]4(C)[C@H]3C(=O)C[C@]2(C)[C@@]1(O)C(=O)CO", "outcome": "inactive"}, {"smiles": "CCC(C)(CN(C)C)OC(=O)c1ccccc1", "note": "(stereo not drawn)", "outcome": "inactive"}, {"smiles": "CN1CCN(c2cc3c(nn2)Oc2ccccc2N3C)CC1", "activity change, negative = cytotoxicity": "0.295% [at 31.6 µM] (inactive)"}, {"smiles": "OCCCCCO", "outcome": "inactive"}, {"smiles": "CCN[C@@H]1C[C@H](N)[C@@H](OC2OC(CN)=CCC2N)[C@H](O)[C@H]1O[C@H]1OC[C@](C)(O)[C@H](NC)[C@H]1O", "note": "(stereo partly drawn)", "activity change, negative = cytotoxicity": "4.57% [at 0.582 µM] (inactive)"}, {"smiles": "C[N+](C)(C)CCCCCCCCCC[N+](C)(C)C", "outcome": "inactive"}, {"smiles": "Nc1c2c(nc3c1CCC3)CCCC2", "outcome": "inactive"}, {"smiles": "CCOCC(C)O", "note": "(stereo not drawn)", "outcome": "inactive"}, {"smiles": "CC[N+](CC)(CC)CCOc1cccc(OCC[N+](CC)(CC)CC)c1OCC[N+](CC)(CC)CC", "outcome": "inactive"}, {"smiles": "CCCCN1C=CN(C)C1", "activity change, negative = cytotoxicity": "-1.83% [at 31.6 µM] (inactive)"}, {"smiles": "COc1cc(-c2ccc(=O)[nH]n2)ccc1OC(F)F", "outcome": "inactive"}, {"smiles": "C=CCCC(=O)O", "outcome": "inactive"}, {"smiles": "CC(C#N)(CCC(=O)O)N=NC(C)(C#N)CCC(=O)O", "note": "(stereo not drawn)", "outcome": "inactive"}, {"smiles": "CN(C)CCCCCCN(C)C", "outcome": "inactive"}]}]}
